Assay results: PubChem BioAssay
The source made the active and inactive calls.

Assays:
[1] = tested on: Human papillomavirus type 1a protein E7 (residues 44-93); test: small molecules binding HPV E7 44-93 – biochemical, small-molecule microarray, residues 44-93, 635 nm fluorescence, primary screen (AID 1108); conditions: fluorescence 635 nm, higher = more signal;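 also: E7 fragment applied at 1 µg/mL in TBST for 1 h at 4 C; score combines spot fluorescence with its signal to noise ratio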
[2] = hepatitis C replication reporter changes, two-sided – Huh7 cells, luciferase reporter, HCV replication inhibitor project, primary screen (AID 1109); conditions: Huh7 HCV replicon luciferase reporter, 48 h; higher = more signal;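 also: huh7 hepatoma cells harbouring a luciferase neomycin HCV replicon reporter; luciferase luminescence as measure of HCV replicon replication; test concentration not given here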
[3] = biological target: Left-right determination factor 2 (Homo sapiens) (UniProt O00292); test: small molecules binding LEFTY2 protein – biochemical, small-molecule microarray, 635 nm fluorescence scan, primary screen (AID 1110); conditions: higher = more signal
[4] = biological target: Calmodulin-1 (Homo sapiens) (UniProt P0DP23); test: small molecules binding calmodulin-1 with EGTA – biochemical, small-molecule microarray, Cy5-labelled CALM1, profiling panel (AID 1111); conditions: Cy5-CALM1 binding fluorescence, higher = more signal;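 also: labelled calmodulin applied in Tris saline Tween buffer holding calcium plus EGTA and DTT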
[5] = biological target: Calmodulin-1 (Homo sapiens) (UniProt P0DP23); test: small molecules binding Ca-loaded calmodulin-1 – biochemical, small-molecule microarray, Cy5-labelled CALM1, plus calcium, artefact control for SMM control-protein annotation, profiling panel (AID 1112); conditions: Cy5-CALM1 binding fluorescence, higher = more signal;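 also: score merges spot fluorescence with signal to noise from triplicate slides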
[6] = probe aWnt5a binding to arrayed compounds – biochemical, biotinylated probe, 635/667 nm fluorescence, primary screen (AID 1113); conditions: small-molecule microarray, higher = more signal;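 also: score merges 667 nm fluorescence intensity with signal-to-noise per printed feature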
[7] = probe aShh binding to arrayed compounds – biochemical, biotinylated probe, 635/667 nm fluorescence, primary screen (AID 1114); conditions: small-molecule microarray, higher = more signal;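 also: probe is biotin-labelled aShh protein from a stem cell growth factor screen; measures binding of labelled protein to compounds printed on the slide; score merges feature fluorescence at 667 nm with signal-to-noise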
[8] = probe aNog binding to arrayed compounds – biochemical, biotinylated probe, 635/667 nm fluorescence, primary screen (AID 1115); conditions: small-molecule microarray, higher = more signal;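 also: probe is biotinylated aNog protein used at 0.15 µg/mL for 1 h at 4 C; z-score combines 667 nm fluorescence of each spot with its signal to noise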
[9] = biological target: Torsin-1A-interacting protein 1 (Homo sapiens) (UniProt Q5JTV8); test: compound microarray binding of lysate hLAP1 – cell lysate, small-molecule microarray, COS7 lysate, 635/667 nm fluorescence, primary screen (AID 1116); conditions: 635 nm fluorescence, higher = more signal
[10] = biological target: Alpha-bungarotoxin (Bungarus multicinctus) (UniProt P60615); test: compounds binding labelled alpha-BTX control protein – biochemical, small-molecule microarray, Alexa647 label, 635/667 nm fluorescence, artefact control for SMM control protein annotation, profiling panel (AID 1117); conditions: alpha-BTX-A647 binding fluorescence, higher = more signal
Albumin (Bos taurus) = Albumin (Bos taurus) (UniProt P02769); test: compounds binding labelled BSA control protein – biochemical, small-molecule microarray, Alexa647 label, 635/667 nm fluorescence, artefact control for SMM control protein annotation, profiling panel (AID 1118); conditions: BSA-A647 binding, fluorescence 635 nm, higher = more signal;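 also: score merges 667 nm emission intensity and signal-to-noise per printed compound spot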
[11] = probe aXIP binding to arrayed compounds – biochemical, NeuroSMM set, 635/667 nm fluorescence, primary screen (AID 1119); conditions: small-molecule microarray, higher = more signal, called active from +8 up or from −8 down;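 also: probe is the protein aXip251-270 applied at 1 µg/mL to compound-printed slides; binding of probe to printed compounds measured as 667 nm fluorescence plus signal to noise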
[12] = probe aNOTCH3 binding on compound microarray – biochemical, small-molecule microarray, 635/667 nm fluorescence, primary screen (AID 1120); conditions: higher = more signal;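 also: probe is a biotin-tagged antibody raised against NOTCH3 rather than NOTCH3 protein; score merges spot fluorescence near 667 nm with spot signal to noise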
[13] = probe aNOTCH2 binding on compound microarray – biochemical, small-molecule microarray, 635/667 nm fluorescence, primary screen (AID 1121); conditions: higher = more signal;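 also: score merges feature fluorescence read at 667 nm with its signal to noise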
[14] = biological target: Carbonic anhydrase 2 (Homo sapiens) (UniProt P00918); test: compounds binding carbonic anhydrase 2 – biochemical, small-molecule microarray, Alexa647-labelled CAII, profiling panel (AID 1122); conditions: CAII-A647 binding fluorescence, higher = more signal
[15] = COS7 lysate on small-molecule microarray, probe aHis, 635 nm (AID 1123); conditions: COS7 cell lysate, fluorescence, higher = more signal;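 also: z-score combines 667nm fluorescence intensity with signal-to-noise per printed compound spot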
[16] = probe aLAP1 signal on lysate-treated microarray – cell lysate, small-molecule microarray, COS7 lysate, primary screen (AID 1124); conditions: probe aLAP1, fluorescence, higher = more signal;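 also: lysate comes from COS7 cells expressing LAP1 and is applied at 0.3 µg/mL; score merges spot fluorescence near 667 nm with signal-to-noise over triplicate slides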
Sam68 (KHDRBS1) = test: compounds binding KHDRBS1 protein – biochemical, small-molecule microarray, 635 nm fluorescence, primary screen (AID 1125); conditions: higher = more signal;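 also: score merges 667 nm channel intensity with signal to noise over triplicate slides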
[17] = tested on: Chordin-like protein 2 (CHRDL2); test: compounds binding chordin-like 2 – biochemical, small-molecule microarray, 635 nm fluorescence, primary screen (AID 1126); conditions: fluorescence 635 nm, higher = more signal;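 also: printed compound slides probed with Chrdl2 protein at 4 µg/mL for 1 h at 4 C; score merges 667 nm emission intensity with signal to noise over three replicate slides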
[18] = biological target: Concanavalin-A (Canavalia ensiformis) (UniProt P02866); test: compounds binding concanavalin A lectin – biochemical, small-molecule microarray, Alexa647 label, 635 nm, artefact control for SMM control protein annotation, primary screen (AID 1127); conditions: ConA-A647 binding fluorescence, higher = more signal;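 also: z combines 667 nm emission intensity with signal-to-noise across three replicate slides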
Concanavalin-A (Canavalia ensiformis), sequence (P02866 whole entry, looked up): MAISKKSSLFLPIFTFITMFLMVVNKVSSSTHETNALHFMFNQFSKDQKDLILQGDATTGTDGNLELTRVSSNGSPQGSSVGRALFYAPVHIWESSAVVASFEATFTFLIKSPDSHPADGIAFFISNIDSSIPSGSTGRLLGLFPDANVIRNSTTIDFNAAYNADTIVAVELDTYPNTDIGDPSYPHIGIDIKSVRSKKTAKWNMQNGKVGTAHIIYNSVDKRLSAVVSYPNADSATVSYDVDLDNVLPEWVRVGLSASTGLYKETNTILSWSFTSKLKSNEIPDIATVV

Alpha-bungarotoxin (Bungarus multicinctus), sequence (P60615 whole entry, looked up): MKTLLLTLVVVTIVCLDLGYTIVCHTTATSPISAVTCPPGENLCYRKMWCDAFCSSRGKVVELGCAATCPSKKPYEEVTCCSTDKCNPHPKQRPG
Albumin (Bos taurus), sequence (P02769 whole entry, looked up): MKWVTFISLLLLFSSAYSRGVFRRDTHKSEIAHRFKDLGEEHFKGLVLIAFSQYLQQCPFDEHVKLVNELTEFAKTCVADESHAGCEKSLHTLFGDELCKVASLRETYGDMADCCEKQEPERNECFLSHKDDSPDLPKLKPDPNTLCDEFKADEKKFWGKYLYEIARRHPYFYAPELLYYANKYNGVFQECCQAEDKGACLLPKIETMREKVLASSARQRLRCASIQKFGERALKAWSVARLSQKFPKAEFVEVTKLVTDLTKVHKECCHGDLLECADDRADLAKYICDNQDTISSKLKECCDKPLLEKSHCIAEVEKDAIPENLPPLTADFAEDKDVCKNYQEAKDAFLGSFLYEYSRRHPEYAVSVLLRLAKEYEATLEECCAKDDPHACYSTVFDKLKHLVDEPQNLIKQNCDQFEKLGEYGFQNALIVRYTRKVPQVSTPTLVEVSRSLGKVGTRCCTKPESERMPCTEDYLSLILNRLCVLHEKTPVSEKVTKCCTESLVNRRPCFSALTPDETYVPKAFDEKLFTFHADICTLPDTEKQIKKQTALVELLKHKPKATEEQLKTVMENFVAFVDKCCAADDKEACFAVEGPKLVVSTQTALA
Left-right determination factor 2 (Homo sapiens), sequence (O00292 whole entry, looked up): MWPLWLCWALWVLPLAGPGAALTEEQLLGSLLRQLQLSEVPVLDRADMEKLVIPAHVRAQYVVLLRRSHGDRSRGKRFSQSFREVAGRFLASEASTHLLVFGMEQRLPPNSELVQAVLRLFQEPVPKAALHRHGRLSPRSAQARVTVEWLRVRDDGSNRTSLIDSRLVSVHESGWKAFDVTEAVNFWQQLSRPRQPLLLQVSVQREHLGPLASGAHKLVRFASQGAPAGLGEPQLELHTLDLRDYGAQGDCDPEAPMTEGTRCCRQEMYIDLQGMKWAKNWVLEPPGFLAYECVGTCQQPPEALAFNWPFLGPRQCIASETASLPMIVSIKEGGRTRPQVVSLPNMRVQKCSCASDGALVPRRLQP
Torsin-1A-interacting protein 1 (Homo sapiens), sequence (Q5JTV8 whole entry, looked up): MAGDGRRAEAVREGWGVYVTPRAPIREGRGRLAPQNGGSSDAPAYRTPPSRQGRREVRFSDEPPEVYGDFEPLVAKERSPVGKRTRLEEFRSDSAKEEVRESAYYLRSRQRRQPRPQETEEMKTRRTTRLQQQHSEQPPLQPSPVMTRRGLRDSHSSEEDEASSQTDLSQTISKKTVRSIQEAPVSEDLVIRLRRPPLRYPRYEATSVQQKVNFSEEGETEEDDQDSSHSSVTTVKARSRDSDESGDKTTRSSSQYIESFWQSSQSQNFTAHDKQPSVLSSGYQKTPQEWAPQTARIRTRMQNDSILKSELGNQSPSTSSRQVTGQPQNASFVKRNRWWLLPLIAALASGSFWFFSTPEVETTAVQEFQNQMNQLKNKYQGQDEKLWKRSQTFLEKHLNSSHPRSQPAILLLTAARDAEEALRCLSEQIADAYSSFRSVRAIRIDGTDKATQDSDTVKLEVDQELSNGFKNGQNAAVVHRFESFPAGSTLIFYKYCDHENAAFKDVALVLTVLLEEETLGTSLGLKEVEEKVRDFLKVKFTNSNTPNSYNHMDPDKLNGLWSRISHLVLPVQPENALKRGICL

Row | Compound | composite z-score [1] | z-score [2] | composite z-score [3] | composite z-score [4] | composite z-score [5] | composite z-score [6] | composite z-score [7] | composite z-score [8] | composite z-score [9] | composite z-score [10] | composite z-score (Albumin (Bos taurus)) | composite Z-score [11] | composite z-score [12] | composite z-score [13] | composite z-score [14] | composite z-score [15] | composite z-score [16] | composite z-score (Sam68 (KHDRBS1)) | composite z-score [17] | composite z-score [18]
1 | CCOC(=O)[C@H](CC(C)C)NC(=O)CCC1CC(OC(=O)NCc2cccc3ccccc23)CC2(CCCC(COC(=O)NCCC(C)C)O2)O1 (stereo not given in full) | 0.15 | 0.502 | 0.443 | 0.18 | -0.703 | -0.0529 | -0.182 | -0.32 | 0.165 | 0.503 | 0.352 | -0.136 (inactive) | -0.147 | -0.153 | 0.562 | 0.795 | -0.104 | -0.0361 | 0.443 | 0.0178
2 | CCc1cc2c(nc1CC)CCN(CCC(C)=NO[C@H](C)c1cn([C@@H]3COC[C@H]3O)nn1)C2 | -0.236 | -0.53 | 0.368 | -0.433 | -0.931 | -0.0479 | 0.0723 | -0.172 | 0.651 | 0.173 | -0.559 | 0.577 (inactive) | -0.005 | -0.0554 | 0.202 | -0.394 | 0.111 | 0.325 | 0.61 | -0.178
3 | CC(CCN1CCCCc2nc(C)c(C)cc21)=NOC[C@@H](C)[C@H](OCc1ccccc1)C(C)C | -0.824 | -0.876 | -1.47 | -1.74 | -1.8 | -0.335 | -0.428 | -0.803 | -1.07 | -2.21 | -0.303 | -0.461 (inactive) | -0.427 | -0.298 | -0.497 | -0.31 | -0.899 | -0.758 | -1.78 | -1.88
4 | CCOC(=O)NN=C1C[C@@H](O)[C@@H](O)[C@@H]2[C@@H]3C(=O)N(c4ccc(F)cc4F)C(=O)[C@@H]3CC[C@@H]12 | 0.687 | 0.0324 | 0.292 | -0.167 | -0.205 | -0.0087 | -0.108 | -0.213 | 0.196 | -0.234 | 0.66 | 0.16 (inactive) | -0.144 | -0.156 | -0.103 | 0.218 | 0.196 | 0.591 | 0.312 | 0.307
5 | CCCCC#C[C@@H]1C=C[C@H](Oc2cc(OC)c(OC)c(OC)c2)[C@@H](COC(=O)OCC)O1 | -0.709 | -0.548 | 0.144 | -0.659 | -0.986 | -0.124 | -0.276 | -0.158 | 0.0606 | 0.624 | 0.227 | 0.0299 (inactive) | -0.128 | -0.0907 | -0.165 | -0.642 | 0.211 | -0.25 | 0.251 | -0.0793
6 | C#CCCCON=C1C[C@@H](O)[C@@H](O)[C@@H]2[C@@H]3C(=O)N(Cc4ccccc4)C(=O)[C@@H]3CC[C@@H]12 | 0.0417 | 0.858 | 0.26 | -0.274 | -0.0051 | -0.0236 | -0.253 | -0.133 | -0.194 | -0.221 | 0.745 | 0.23 (inactive) | -0.03 | -0.178 | -0.103 | -0.0919 | -0.0209 | -0.492 | 0.0362 | -0.324
